Assay outcomes from PubChem.
AMA1-RON2 inh: disrupts binding of P. falciparum AMA1 to RON2; AlphaScreen AMA1-biotinylated RON2 peptide binding; Potency, µM (top dose mostly 58.2 µM), most hits filed as inhibitors; 360,000 tested, 0.2% active; further: nearly all actives have a fitted effect of over 45% in size
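AMA1 (3D7) with his tag at 25 nM final met compounds first, then biotinylated RON2 peptide at 25 nM; detection used donor plus acceptor beads, 10 µg/mL apiece, read by AlphaScreen after 30 min at room temperature.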
Pf growth 48h: inhibits P. falciparum growth in the first generation, 48 h; P. falciparum luciferase growth in erythrocytes, 48 h; Potency, µM (series often up to 28.7 µM), hits mostly inhibitors; 310,000 tested, 5.9% active
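Parasite viability was followed by luminescence of a genomically integrated firefly luciferase. Cultures held 0.1% parasitemia at 2% hematocrit (final), incubated under 5% CO2 at 37 C.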
Pf growth 96h: P. falciparum growth inhibition at 96 hour, primary screen for plastid delayed-death inhibitors; Potency, µM (titrated, usually from 28.7 µM), most hits filed as inhibitors; P. falciparum luciferase reporter growth, 96 h; 320,000 tested, 6.9% active
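Erythrocytes infected with luciferase-expressing P. falciparum were dispensed at 2% hematocrit and 0.05% parasitemia (final), then incubated with compounds 96 hours at 37 C in 5% CO2. Luminescence after detection reagent addition reported growth.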
SARS PLP yeast: blocks SARS-CoV papain-like protease in a yeast assay; 330,000 tested, 0.19% active; Potency, µM (doses to about 32.9 µM), hits mostly activators; AID 485353; S. cerevisiae expressing SARS-CoV PLpro, growth rescue; calls by dose curve; further: nearly all actives have a fitted effect of over 55% in size
Numbers stand for hits; n = inactive; u = inconclusive; x = not tested or not shown; [ ] = another dose, or the depositor's remark. An excerpt weighted towards active compounds, which were near 9.4% of everything screened. Unless noted, the call rests on the fitted dose curve; in most records, active means well fitted curve in the direction sought with a large enough effect; inconclusive means small, poorly fitted or top-dose-only effect, or another doubt; inactive means no such curve, though single readings can be large; an effect the other way counts as inactive or inconclusive.

SMILES	AMA1-RON2 inh	Pf growth 48h	Pf growth 96h	SARS PLP yeast
O=C(Nc1cccc([N+](=O)[O-])c1)c1ccc2nsnc2c1	n	n	13µM	n
CC(=O)C1=C(O)C(=O)N(Cc2ccco2)C1c1ccc2c(c1)OCO2 (stereo not drawn)	n	n	u	n
CCOc1ccc(S(=O)(=O)NCc2ccccn2)c(C)c1C	n	u	10.4µM	n
Cc1noc(C)c1-c1ccc2ncnc(NCC3CCCCN3C)c2c1 (stereo not drawn)	x	4.15µM	2.33µM	n
O=C(Oc1ccccc1)c1ccccc1C(=O)Oc1ccccc1	n	x	x	x
COc1ccc(-c2cc(C(=O)N3CCCC3)c3ccccc3n2)cc1	n	n	3.7µM	n
Cn1c(=O)[nH]c(=O)c2c1nc(N1CCOCC1)n2CCN1CCOCC1	n	1.85µM	n	n
CCn1c(C(c2ccccc2)c2ccccc2)n[nH]c1=S	n	x	u	n
O=C(Cn1cccn1)N1CCCC(N2CCN(c3cccc(C(F)(F)F)c3)CC2)C1 (stereo not drawn)	n	u	n	n
COc1ccc(C(NC(=O)c2ccco2)c2ccc(OC)c(OC)c2)cc1 (stereo not drawn)	n	n	x	n
O=C(OCC(=O)N1CCCCCC1)c1n[nH]c(=O)c2ccccc12	n	n	n	n
OCCNc1ncnc2c1sc1nc(N3CCOCC3)c3c(c12)CCC3	n	u	n	n
C=CCOCC(O)Cn1c(N2CCCC2)nc2c1c(=O)[nH]c(=O)n2C (stereo not drawn)	n	n	6.57µM	n
Cc1ccc(NP(=O)(Nc2ccc(C)cc2)Nc2ccc(C)cc2)cc1	n	12µM	u	n
COc1cc(/C=N/Nc2nc(Nc3ccccc3)nc(-n3nc(C)cc3C)n2)cc(OC)c1OC	n	3.29µM	n	n
COc1ccccc1/C=C/C1(C(=O)NC2CCCC2)CC(=O)N1c1ccc(C)cc1 (stereo not drawn)	n	u	n	n
COC(=O)c1cccc(Cn2c(Cl)c(/C=N/NC(=O)c3ccccc3Cl)sc2=O)c1	n	u	4.7µM	n
COc1ccc(-n2ncc3c(NCc4ccc5c(c4)OCO5)ncnc32)cc1	n	n	n	n
O=C(C[n+]1ccccc1)N/N=C/c1cc(Br)ccc1O	n	x	4.1µM	n
O=C(Nc1ccc2c(c1)CN(Cc1ccco1)CC2)C1CCCO1 (stereo not drawn)	n	n	n	n
Cc1ccc(-n2c(SCCN)nnc2-c2cccc(C)c2)cc1	n	10.4µM	u	n
CCc1nc2ccc(Br)cc2c(=O)n1-c1ccccc1C(F)(F)F	n	x	x	x
Nc1ccc(C(=O)N2CCN(S(=O)(=O)/C=C/c3ccccc3)CC2)cc1[N+](=O)[O-]	n	u	u	n
COc1ccccc1/C=C/C(=O)Nc1nc(N)n(-c2ccccc2)n1	n	n	n	n
COc1cc(C2NC(=O)N(C)C(C)=C2C(=O)OCc2ccccc2)cc(Br)c1O (stereo not drawn)	n	n	n	n
SMILES	AMA1-RON2 inh	Pf growth 48h	Pf growth 96h	SARS PLP yeast
COc1cc(NC(=O)c2cnc(N)o2)cc(C(=O)Nc2cccc(C(F)(F)F)c2)c1	n	10µM	13µM	n
CCNc1nc(Oc2ccc(=O)n(-c3ccccc3)n2)nc(N2CCOCC2)n1	n	n	u	n
COC(=O)C1C(=O)c2c([nH]c(C(=O)OC3CCCCCC3)c2C)CC1C (stereo not drawn)	n	n	8.3µM	n
CCOC(=O)C1=C(C)N=c2s/c(=C/c3ccc(OCC(=O)O)cc3)c(=O)n2C1c1cc(OC)c(OC)c(OC)c1 (stereo not drawn)	n	1µM	0.74µM	n
O=C(NCc1ccc(Cl)cc1)c1noc2c1CCCCC2	n	n	9.28µM	n
CCOC(=O)N1CCN(S(=O)(=O)c2ccc(F)cc2)CC1	n	n	n	n
CCOC(=O)C1=C(c2ccccc2)Nc2ncnn2C1c1cc(OC)cc(OC)c1OC (stereo not drawn)	u	u	u	n
CCOC(=O)c1c(NC(=O)c2cccnc2Cl)sc(C(=O)N(C)C)c1C	n	n	n	n
O=C(O)CSc1nnc(-c2ccc(Cl)cc2)n1-c1ccccc1	x	n	9.3µM	n
Cc1ccc(S(=O)(=O)N(C)C[C@H]2Oc3ccc(NC(=O)Nc4c(C)noc4C)cc3CC(=O)N([C@@H](C)CO)C[C@@H]2C)cc1	n	x	x	n
